Not all results are given here.
aSyn 5UTR act: Activators working through SNCA 5'UTR binding (MLPCN); 300,000 tested, 7.1% active; activity score, % (tested at 7.5 µM), hits read low; alpha-synuclein 5'UTR reporter, activators screen; in the data active = activity score below about -60%
An asterisk follows results filed as active.

SMILES	aSyn 5UTR act
O=C(Nc1ccc(Oc2ccc(NC(=O)Nc3ccc([N+](=O)[O-])cc3)cc2)cc1)Nc1ccc([N+](=O)[O-])cc1	91
CCCCNC(=O)Nc1nc2ccccc2s1	-81*
Clc1ccc(Cl)c(OCc2cc(-c3ccccc3Cl)on2)c1	-155*
COC(=O)c1ccc(C)c(NS(=O)(=O)c2ccc3c(c2)OCCO3)c1	94
c1ccc(CSCc2cn3ccccc3n2)cc1	-135*
O=C(CCl)NCc1cc(-c2ccc(Cl)cc2)no1	-65*
COc1cccc(C(=O)Nc2nc3c(c(=O)[nH]2)CCCC3)c1	-97*
COc1ccc(/C=C/C(=O)c2c(C)nc3ccccn23)cc1	-308*
CC1=CC(=C2N=C(c3ccccc3)OC2=O)C=C(C)O1	-146*
Cc1ccc(S(=O)(=O)CCC(=O)N(CCCN2CCOCC2)c2nc3ccccc3s2)cc1	-119*
O=C(c1ccc(-c2cccc(C(F)(F)F)c2)o1)N1CCOCC1	-71*
CCOC(=O)c1cccnc1SCC(=O)Nc1ccc(C)cc1	-64*
Cc1ccc(/C=N/N2CCN(c3ccccn3)CC2)o1	-80*
C=CCn1cccc(C(=O)Nc2ccc(Cl)cc2)c1=O	-141*
Clc1ccc(Nc2nc(-c3cccnc3)cs2)cc1	-146*
Cc1ccc(/C(N)=N/OC(=O)COc2ccccc2Cl)cc1	-95*
CCN(CC)c1ccc(C(=O)OCc2cc(=O)oc3cc(O)ccc23)cc1	117
COc1ccc(-c2cc(C(=O)Nc3cccc(Cl)c3)no2)cc1	-266*
CCC(Sc1nncn1C)C(=O)Nc1nnc(-c2ccccc2Cl)s1 (stereo not given)	-64*
CN(C)CCNC(=O)C(=O)Nc1ccc2c(c1)N(S(=O)(=O)c1cccs1)CCC2	-63*
O=C(NCc1cccnc1)/C(=C\c1ccc(-c2ccc(Cl)c(Cl)c2)o1)S(=O)(=O)c1ccccc1	-332*
Cc1cc(C)c(NN=c2c(=O)c3ccccc3c2=O)c(C)c1	-125*
COC(=O)c1cccc(NC(=O)c2cc3sccc3n2C)c1	-76*
c1c2c(cc3sc(N4CCOCC4)nc13)OCCO2	94
Cc1csc(NC(=O)c2ccc(COc3ccccc3)o2)n1	-136*
SMILES	aSyn 5UTR act
O=C(CSc1nnc2ccccn12)N1CCc2ccccc2C1	-94*
COc1ccc(-c2nnc(NC(=O)c3ccc(S(=O)(=O)N4CCc5ccccc5C4)cc3)o2)cc1	73
CCCc1nn(C)c(C(=O)Nc2ccc(C)c(C)c2)c1Cl	-102*
CCN(CC)c1ccc(NC(=O)Nc2ccccc2C(F)(F)F)cc1	-80*
COc1cccc(CNC(=O)CCC2CCCN(C(=O)c3cc4ccccc4o3)C2)c1 (stereo not given)	-78*
Clc1ccc(-n2ncc3c(NCc4ccco4)ncnc32)cc1	-227*
CCOC(=O)/C(N=Nc1ccc2c(c1)OCO2)=C(\C)O	-123*
COc1ccc(-c2cccc(C(=O)Nc3cccc(C(=O)O)c3)c2)cc1	-149*
COc1ccc(Sc2nnc(Cc3ccccc3)c3ccccc23)cc1	-73*
Cc1ccc2nc(-c3ccc(-c4cccc(Cl)c4)cc3)c(NCc3ccccc3)n2c1	-68*
c1ccc(CCNc2nc(-c3ccccn3)cs2)cc1	-158*
CSc1nsc(SCC(=O)Nc2ccccc2F)n1	-63*
CC1(C)CC(N=c2cc(-c3ccccc3)oc3ccc(Cl)cc23)CC(C)(C)N1	99
CCc1ccccc1NC(=O)c1cc2ncc(Br)cn2n1	-79*
Nc1c(-c2ccccn2)cnn1-c1nc(-c2ccc(F)cc2)cs1	-79*
O=c1[nH]c(N/N=C/c2ccc(O)cc2)nc2ccccc12	-158*
O=C(Nc1ccccc1F)c1ccc2snnc2c1	-77*
Cc1cc(C(=O)COC(=O)c2ccc3c(c2)OCO3)c(C)n1Cc1cccs1	-65*
Nc1ccc(-c2nc3c(Cl)cc(N)cc3[nH]2)cc1	85
CCCC(NCC(O)COc1ccc(-c2ccccc2)cc1)c1ccccc1 (stereo not given)	83
COc1ccc(C(=O)Nc2ccc3cn[nH]c3c2)c(OC)c1	-99*
CC(C)c1cc(C(F)(F)F)n2nc(C(=O)Nc3ccc4c(c3)OCO4)cc2n1	-83*
Nc1nc(CSc2ncn(-c3ccccc3)n2)cs1	-154*
C=CCNc1nc(-c2ccc(Cl)cc2)cs1	-238*
COc1ccccc1C(=O)Nc1nnc(SCC(=O)Nc2ccc3c(c2)oc2ccccc23)s1	-152*
SMILES	aSyn 5UTR act
O=C(Oc1ccc(-c2nccc(-c3ccccn3)n2)cc1)c1cccc(C(F)(F)F)c1	-140*
CC(C)(C)NC(=O)Nc1ccc2nccnc2c1	-96*
Cc1ccc(-c2noc(C3CCN(S(C)(=O)=O)CC3)n2)o1	-67*
COc1ccc(C(=O)Nc2sc(C)c(-c3ccccc3)c2C#N)cc1OC	-92*
O=C(c1ccc(CS(=O)Cc2ccccc2Cl)o1)N1CCN(C2CCCCC2)CC1 (stereo not given)	-74*
Cc1cccc(N=Nc2cnc(N)s2)c1	-109*
CCCCOc1ccccc1C1CC(=O)NC2=C1C(=O)CCC2 (stereo not given)	94

High-throughput results as filed in PubChem BioAssay.
